Only some compounds are listed: those with a hit (about 5.4% of all), similar ones and a draw of the others.
APOBEC3G inh: APOBEC3G DNA deaminase inhibitors, primary screen, biochemical, fluorescence, single-stranded DNA substrate, uHTS | recombinant A3G, ssDNA deamination FAM/TAMRA fluorescence | inhibition, % at 20 µM | actives 0.28% (n = 330,000) | AID 493012, 2011;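 active = inhibition of at least 40% at 20 µM, with no more than 30% in the related APOBEC3A deaminase screen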;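 also: plate controls were DMSO wells with A3G for no effect and wells lacking A3G enzyme for full effect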
Target sequence (Q9HC16 whole entry, looked up): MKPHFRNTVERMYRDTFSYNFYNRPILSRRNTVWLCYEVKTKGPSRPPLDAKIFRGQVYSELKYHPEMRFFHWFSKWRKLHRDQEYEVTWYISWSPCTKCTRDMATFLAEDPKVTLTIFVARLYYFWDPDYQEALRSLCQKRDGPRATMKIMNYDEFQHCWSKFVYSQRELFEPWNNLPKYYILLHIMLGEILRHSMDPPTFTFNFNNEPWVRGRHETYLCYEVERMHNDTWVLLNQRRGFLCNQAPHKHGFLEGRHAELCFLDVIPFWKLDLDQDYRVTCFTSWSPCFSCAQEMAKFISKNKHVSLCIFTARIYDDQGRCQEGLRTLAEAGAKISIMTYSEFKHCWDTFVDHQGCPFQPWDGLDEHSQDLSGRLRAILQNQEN
PHOSPHO1 block: PubChem AID 1565 | Phosphoethanolamine/phosphocholine phosphatase (Homo sapiens), Q8TCT1 | recombinant PHOSPHO1, absorbance phosphatase assay | actives 1.1% (n = 290,000) | inhibition, % at 13.3 µM; in the data active = inhibition above about 60%
APOBEC3A inh: APOBEC3A ssDNA deaminase inhibitors, primary screen, selectivity assay for APOBEC3G inhibitor project, biochemical, FAM/TAMRA oligo cleavage fluorescence. DNA dC->dU-editing enzyme APOBEC-3A (Homo sapiens), P31941. recombinant A3A, FAM/TAMRA ssDNA deamination fluorescence. inhibition, % at 20 µM. actives 0.41% (n = 330,000). AID 493011, 2011;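 active = at least 40% inhibition at 20 µM here, with at most 30% in a related deaminase screen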;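 also: plate controls were A3A with DMSO for no effect and wells lacking A3A enzyme for full effect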
Target sequence (P31941 whole entry, looked up): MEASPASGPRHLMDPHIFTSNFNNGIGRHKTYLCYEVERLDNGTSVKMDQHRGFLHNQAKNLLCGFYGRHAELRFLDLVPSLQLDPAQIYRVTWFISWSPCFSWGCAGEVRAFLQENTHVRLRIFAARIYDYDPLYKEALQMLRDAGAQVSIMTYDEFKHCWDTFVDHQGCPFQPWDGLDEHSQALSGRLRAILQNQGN
rCAG binder: binders of r(CAG) RNA repeats, primary screen, biochemical, fluorescence. AID 651821, 2012. actives 1.3% (n = 370,000). inhibition, % at 3 µM. r(CAG) RNA repeat, TO-PRO-1 dye displacement fluorescence;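 active = inhibition above the plate cutoff, the mean of all test compounds on that plate plus 3 SD, cut at about 35% in these data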;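 also: 0% = DMSO alone and 100% = 100 µM mitoxantrone as full dye displacement; higher means more dye released from RNA so lower well fluorescence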
ALR inh: inhibitors of human ALR sulfhydryl oxidase, primary screen, biochemical, H2O2 detection, HRP-luminol luminescence, single point; inhibition, % (concentration not given with the values); purified ALR, DTT oxidation; AID 485317, 2010; actives 3.8% (n = 290,000);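 active = mean replicate inhibition above about 79%, with every replicate also reaching it, limit read from the data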
aDG glyco up: activators of alpha-DG glycosylation, primary screen, uHTS, Pro5-aDG cells, AlphaScreen. activation, % at 10 µM. alpha-DG glycosylation AlphaScreen (IIH6); 0% Pro5, 100% B10-LARGE cell signal. AID 624168, 2012. actives 0.22% (n = 360,000);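 active = activation of at least 8% versus controls, or a plate z-score of at least 8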;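 also: Pro5 are CHO cells carrying HIG-tagged alpha-DG that lacks glycosylation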
The depositor's hits bear a star.

What do the screens show for `O=C(N/N=C/c1ccsc1)C1CC1`?
APOBEC3G inh: -10; PHOSPHO1 block: -13; APOBEC3A inh: 1; rCAG binder: 0; ALR inh: -15; aDG glyco up: 0

How did CC(=O)Nc1ccc(NC(=O)N2CCOCC2)cc1 do in these assays?
rCAG binder: 0; aDG glyco up: 0

What do the screens show for `COc1ccc(-c2nc3ncccn3c2Nc2ccc3c(c2)OCCO3)cc1`?
APOBEC3G inh: -4; PHOSPHO1 block: 16; APOBEC3A inh: 1; rCAG binder: 0; aDG glyco up: 0

How did N/N=C1\CCCc2c1[nH]c1ccc([N+](=O)[O-])cc21 do in these assays?
APOBEC3G inh: 11; PHOSPHO1 block: 88*; APOBEC3A inh: -4; rCAG binder: 4; aDG glyco up: 0

How did CCOc1c(Cl)cc(C(=O)Nc2ccccc2C(=O)O)cc1Cl do in these assays?
APOBEC3G inh: -5; PHOSPHO1 block: 19; APOBEC3A inh: -1; rCAG binder: 51*; ALR inh: 8; aDG glyco up: 0

Results for Nc1ccc2nc(SCc3ccccc3F)sc2c1 ?
APOBEC3G inh: -8; PHOSPHO1 block: -16; APOBEC3A inh: -2; rCAG binder: 4; ALR inh: 99*; aDG glyco up: 0

What do the screens show for `O=[N+]([O-])c1ccc(COc2cccc(CN3CCOCC3)c2)cc1`?
rCAG binder: 0; aDG glyco up: 0

How did CC1(C(=O)NCc2ccccc2)CSCC(=O)N1CCc1c[nH]c2ccccc12 (configuration not stated) do in these assays?
rCAG binder: 12; aDG glyco up: 0

What do the screens show for `Cc1cccc(NC(=O)COC(=O)CN2C(=O)c3ccccc3C2=O)c1C`?
rCAG binder: 1; aDG glyco up: 4

Results for CC(C)CNC(=O)CC1Oc2ccccc2NC1=O (configuration not stated) ?
rCAG binder: -1

How did Cc1ccc(S(=O)(=O)CCC(=O)N(CCCN2CCOCC2)c2nc3ccccc3s2)cc1 do in these assays?
APOBEC3G inh: 2; APOBEC3A inh: 13; rCAG binder: -6; ALR inh: 98*; aDG glyco up: 0

How did Cc1cc(O)c(/C=N/Nc2cccc(Cl)c2)c(=O)o1 do in these assays?
APOBEC3G inh: 25; PHOSPHO1 block: 101*; APOBEC3A inh: -3; rCAG binder: 1; aDG glyco up: 0

Results for Nc1ccc(Nc2nc(-c3ccncc3)cs2)cc1 ?
APOBEC3G inh: -4; PHOSPHO1 block: 81*; APOBEC3A inh: -4; rCAG binder: 9; ALR inh: 39; aDG glyco up: 0

Results for COc1cc(NC(=O)CSc2nc(=O)n(CCN3CCOCC3)c3c2CCC3)cc(OC)c1 ?
APOBEC3G inh: -11; APOBEC3A inh: -3; rCAG binder: -7; ALR inh: 97*; aDG glyco up: 0

Results for O=C(Cc1ccccc1)NC1CCCCN(Cc2ccc(Cl)cc2)C1=O (configuration not stated) ?
rCAG binder: 2

Results for CN1C(=O)/C(=C/c2cccc([N+](=O)[O-])c2)C(=O)N1c1ccccc1 ?
APOBEC3G inh: 8; PHOSPHO1 block: 36; APOBEC3A inh: -6; rCAG binder: 28; ALR inh: 98*; aDG glyco up: 0

What do the screens show for `C[C@@H]1CCN(C2CC2)S(=O)(=O)c2c(cccc2N2CCC[C@H]2CO)O1`?
rCAG binder: 1

Results for CCCCCC(=O)NC1CCCCN(Cc2ccccc2C)C1=O (configuration not stated) ?
rCAG binder: -2

How did CCn1nc(NC(=O)C(C)(C)C)c2cc3cccc(C)c3nc21 do in these assays?
APOBEC3G inh: -1; PHOSPHO1 block: 15; APOBEC3A inh: 1; rCAG binder: -5; ALR inh: -29; aDG glyco up: 0

What do the screens show for `Cc1ccc2nc(SCC(=O)NCc3ccco3)c(C)cc2c1`?
APOBEC3G inh: 2; PHOSPHO1 block: 32; APOBEC3A inh: 3; rCAG binder: -1; ALR inh: 98*; aDG glyco up: 0

What do the screens show for `O=C(NCc1ccccc1)[C@H]1CCCN1C(=O)[C@H]1CCCN1C(=O)c1cccs1`?
rCAG binder: -1

How did Cc1c(CCC(=O)N[C@@H](C)C(=O)O)c(=O)oc2cc3oc4c(c3cc12)CCCC4 do in these assays?
APOBEC3G inh: -6; PHOSPHO1 block: 14; APOBEC3A inh: 2; rCAG binder: 28; ALR inh: -14; aDG glyco up: 0

Results for CCOc1cc(/C=C/c2cc(C(F)(F)F)[nH]c(=O)n2)ccc1O ?
APOBEC3G inh: -8; PHOSPHO1 block: 28; APOBEC3A inh: 1; rCAG binder: 5; ALR inh: 99*; aDG glyco up: 0

Results for O=C(O)c1cscc1-c1cccc2ccccc12 ?
rCAG binder: 1; aDG glyco up: 0

What do the screens show for `O=C(Nc1nnc(-c2ccncc2)o1)c1ccccc1`?
APOBEC3G inh: 1; PHOSPHO1 block: -107; APOBEC3A inh: 6; rCAG binder: 1; ALR inh: 87*; aDG glyco up: 0

What do the screens show for `CC(C)C1N=C(NC(=O)OCc2ccccc2)NC1=O` (configuration not stated) (tested in a mixture with another compound)?
rCAG binder: 4

Results for O=C(NCCNS(=O)(=O)c1ccccc1)c1cc(OCC(F)(F)F)ccc1OCC(F)(F)F ?
APOBEC3G inh: -1; PHOSPHO1 block: 62*; APOBEC3A inh: -1; rCAG binder: -5; ALR inh: 50; aDG glyco up: 0

How did C=CCn1c(N)c(C(=O)Nc2ccc(C)cc2)sc1=S do in these assays?
APOBEC3G inh: -1; PHOSPHO1 block: 17; APOBEC3A inh: -1; rCAG binder: -2; ALR inh: 17; aDG glyco up: 0

Results for CN1CC(=O)N(CC(=O)Nc2ccc(SC(F)F)cc2)C1=O ?
APOBEC3G inh: -12; PHOSPHO1 block: 0; APOBEC3A inh: 6; rCAG binder: 1; ALR inh: 98*; aDG glyco up: 0

Screening results: PubChem, several laboratories
